RmlC RmlD mix: RmlC and RmlD coupled enzyme inhibitors, primary screen, biochemical, 384-well, compound mixtures, retest. RmlC/RmlD coupled enzyme inhibition, 384-well mixture HTS. inhibition, % at 5.5 µM. 110,000 tested, 0.39% active. AID 1532, 2009; in the data active means inhibition above about 30%, passing the limit was not always enough
HIV RNase H inh: HIV-1 RT RNase H inhibitors, primary screen, biochemical, fluorescence; Gag-Pol polyprotein (Human immunodeficiency virus type 1 group M subtype B (isolate …; RT-RNase H RNA/DNA duplex cleavage; inhibition, % at 10 µM; 65,000 tested, 1.9% active; AID 565, 2006; in the data active means inhibition above about 50%
Of the large screens only hits and unclear results are named; the others gave an inactive call. The entries come from a sample that favours hits as a whole.

CCOC(=O)c1sc2nc(C(C)C)c3c(c2c1N)CC(C)(C)OC3	none (no result: HIV RNase H inh)
N#CC1=C2SCN(Cc3ccco3)CN2C(=O)CC1c1ccc(Cl)cc1 (configuration not stated)	HIV RNase H inh 54.5
O=C(O)c1cccc(N2CCCC2)c1	none
CC(=O)Nc1c(C(=O)O)oc2ccccc12	HIV RNase H inh 55.6
CCC(c1nnnn1Cc1ccco1)N(CCc1ccccc1)Cc1cc2cc(C)ccc2[nH]c1=O (configuration not stated)	HIV RNase H inh 61.3
CCCc1[nH]nc2c1C(c1ccc(OCCN3CCOCC3)c(OC)c1)C(C#N)=C(N)O2 (configuration not stated)	none
c1ccc(-c2cc3n(c2)CCc2ccccc2-3)cc1	none (no result: HIV RNase H inh)
CCCCCCCCN1[C@@H](CC(=O)O)c2ccc(C(F)(F)F)cc2S1(=O)=O	none (no result: HIV RNase H inh)
CCOC(=O)c1ccc(-n2c(N)c(C(=O)NCC3CCCO3)sc2=S)cc1 (configuration not stated)	none (no result: HIV RNase H inh)
COC(=O)Nc1sccc1C(=O)Nc1sccc1C(=O)OC	HIV RNase H inh 53.6
COCCN1C(=O)N[C@@H](c2cccc(F)c2)C(C(C)=O)=C1C	none (no result: HIV RNase H inh)
Cc1cccn2c(=O)c3cc(C(=O)NCCN4CCOCC4)c(=N)n(CCc4ccccc4)c3nc12	none (no result: RmlC RmlD mix)
O=C(NCCN1CCCCC1)c1ccc(=O)oc1	RmlC RmlD mix 47.8
CCCC(=O)Nc1ccc(-c2nc3cc(C)ccc3o2)cc1	none
Cc1sc(NC(=O)C2CCCO2)c(C(N)=O)c1C (configuration not stated)	none (no result: HIV RNase H inh)
Cc1cc(C)nc(Nc2ccc(N3CCOCC3)cc2)n1	none
Cc1cccc(NC(=O)C2NC(=O)CC2c2ccccc2)c1C (configuration not stated)	none (no result: HIV RNase H inh)
c1ccc(-c2nnc(C3CC(c4ccncc4)=NO3)o2)cc1 (configuration not stated)	none (no result: HIV RNase H inh)
COc1ccc(C2CC(=O)N3CN(c4ccccc4F)CSC3=C2C#N)cc1OC (configuration not stated)	HIV RNase H inh 59.1
O=C(CSc1ncn(-c2ccccc2)n1)Nc1ccc(Br)cn1	HIV RNase H inh 55.1
CC(C)(C)n1nnnc1C(c1cc2cc3c(cc2[nH]c1=O)OCCO3)N1CCSCC1 (configuration not stated)	none
O=C(Nc1nccs1)c1ccc(COc2ccccc2Br)o1	none
Cc1cc(C)c(NC(=O)COc2ccccc2C(=O)Nc2ccc3c(c2)oc2ccccc23)c(C)c1	RmlC RmlD mix active (no result: HIV RNase H inh)
CCOC(=O)c1ccc(-n2c(N)c(C(=O)NCc3ccco3)sc2=S)cc1	HIV RNase H inh 71.9
CC(O)[C@@H](C(=O)N1CCNCC1)n1cc(CCCCN)nn1 (some centres not stated)	none (no result: HIV RNase H inh)
CCn1c(-c2nonc2NC(=O)c2ccccc2)nc2ccccc21	none (no result: HIV RNase H inh)
CCc1cc2c(=O)n(-c3ccc(C)cc3)cnc2s1	none (no result: HIV RNase H inh)
O=C(OCc1c(Cl)cccc1Cl)c1cccnc1	none
COc1ccc(-c2nnc(NC(=O)c3ccc(S(=O)(=O)N4CCCc5ccccc54)cc3)o2)cc1	HIV RNase H inh 52.1 (no result: RmlC RmlD mix)
O=C(NCc1ccco1)c1ccc2c(=O)n(CCC3=CCCCC3)c(=O)[nH]c2c1	HIV RNase H inh 51.8
COc1cc(O)cc2c1[C@@H]1Oc3c(ccc(O)c3CC=C(C)C)[C@@H]1CO2	none (no result: HIV RNase H inh)
O=C(O)c1cc(-c2ccccc2)nn1CC1CC(c2cccc([N+](=O)[O-])c2)=NO1 (configuration not stated)	none (no result: HIV RNase H inh)
CC(=Nc1ccccc1)Nc1ccccc1	none
COC(=O)[C@@]1(Cc2ccc(OC)cc2)[C@H]2c3cc(C(=O)N4CCCC4)n(CCc4c[nH]c5ccc(O)cc45)c3C[C@H]2CN1C(=O)c1ccccc1	none (no result: HIV RNase H inh)
N#CC1=C(N)SC(N)=C(C#N)C1C1CC=CCC1 (configuration not stated)	none
Cc1cccc(C(=O)N[C@@H]2c3ccccc3C[C@@H]2O)n1	none (no result: HIV RNase H inh)
CCCC(=O)Nc1ccc(-c2nc3cc(C)c(C)cc3o2)c(O)c1	HIV RNase H inh 58.2
CNC(CC(C)C)C(=O)NC1C(=O)NC(CC(N)=O)C(=O)NC2C(=O)NC3C(=O)NC(C(=O)NC(C(=O)O)c4cc(O)cc(O)c4-c4cc3ccc4O)C(O)c3ccc(c(Cl)c3)Oc3cc2cc(c3OC2OC(CO)C(O)C(O)C2OC2CC(C)(N)C(O)C(C)O2)Oc2ccc(cc2Cl)C1O (configuration not stated)	none (no result: HIV RNase H inh)
Nc1ccc2nc(-c3ccc(Cl)cc3)[nH]c2c1	none
Cc1ccc2[nH]c(=O)c(CN(CCc3ccccc3)C(c3nnnn3Cc3ccco3)C(C)C)cc2c1 (configuration not stated)	none (no result: RmlC RmlD mix)
N#Cc1ccc(-c2ccccc2)nc1SCC(=O)c1cc2ccccc2oc1=O	none (no result: HIV RNase H inh)
CCOC(=O)c1sc2nc(N3CCCC3)c3c(c2c1N)CC(C)(C)OC3	RmlC RmlD mix 45.1
CCCCCCn1c(=O)c(C(=O)Nc2ccncc2)c(O)c2ccccc21	HIV RNase H inh 69.4 (no result: RmlC RmlD mix)
CCCCCc1nnc(NC(=O)C2CCCO2)s1 (configuration not stated)	HIV RNase H inh 64.0
Cc1cc(C(=O)N2CCN(Cc3ccccc3)CC2)on1	none (no result: HIV RNase H inh)
O=C(COC(=O)C1COc2ccccc2O1)NC(=O)Nc1ccc2c(c1)OCCO2 (configuration not stated)	HIV RNase H inh 51.0
NC(=O)c1c(N)sc2c1CCCC2	none
CCN(C)c1ccc(/C=N\n2nnnc2N)cc1	RmlC RmlD mix 71.1
COc1ccc(-c2ccc(C#N)c(SCC(=O)Nc3sc4c(c3C#N)CCC4)n2)cc1	none (no result: HIV RNase H inh)
Cc1nnc(NC(=O)C2CCCO2)s1 (configuration not stated)	none
Cc1ccc(S(=O)(=O)N2CCc3ccccc3C2CN2C(=O)c3ccccc3C2=O)cc1 (configuration not stated)	none (no result: HIV RNase H inh)
O=C(Nc1ccccc1)C1=C[C@@H](c2ccc3c(c2)OCO3)C[C@@H](OCCCCO)O1	none (no result: HIV RNase H inh)
COc1ccc(S(=O)(=O)Nc2cc(C)c(O)cc2C(C)C)cc1	HIV RNase H inh 55.2
CCOC(=O)N1CCN(C(=O)c2cnn3c(C(F)F)cc(-c4ccc(C)cc4)nc23)CC1	none
COC(=O)c1ccc(=O)c2nc3/c(=C/O)c(O)cc(=O)c3[nH]c12	none (no result: HIV RNase H inh)
O=C(NCCN1CCCCC1)c1ccc2c(c1)OCCO2	none
N#CC1=C2SCN(Cc3ccccc3)CN2C(=O)CC1c1cccs1 (configuration not stated)	HIV RNase H inh 64.8
Cc1nc(Nc2cccc(C(F)(F)F)c2)nc2c1C(=O)CC(C)C2 (configuration not stated)	HIV RNase H inh 51.1
O=C(O)CCCCCCCCCCCc1ccccc1	none (no result: HIV RNase H inh)
Cc1ccc(-c2cc(C(=O)Nc3ccccc3C)c3ccccc3n2)o1	none (no result: HIV RNase H inh)
CCOC(=O)c1ccc(NC(=O)CC2Sc3ncnn3C2=O)cc1 (configuration not stated)	HIV RNase H inh 59.9
COCCCn1c(-c2ccco2)nc2ccccc2c1=O	none
O=C(CCC1CCCC1)N[C@@H](Cc1ccc(O)cc1)C(=O)O	none (no result: HIV RNase H inh)
COc1ccc(-c2noc(CN(C(=O)c3cccs3)C(C)C)n2)cc1	none (no result: HIV RNase H inh)
CCOC(=O)c1ccc(NC(=O)c2nn(CC)cc2Br)cc1	none
C=CCNC(=O)c1sc(=S)n(-c2ccc(C(=O)OCC)cc2)c1N	HIV RNase H inh 75.8
S=P(c1ccc(N2CCOCC2)cc1N1CCOCC1)(N1CCOCC1)N1CCOCC1	HIV RNase H inh 87.6 (no result: RmlC RmlD mix)
CCOc1ccc(C2C(C#N)=C(N)N3C(=C2C#N)Sc2ccccc23)cc1 (configuration not stated)	HIV RNase H inh 72.2
Cc1nnc2sc(-c3ccc(NC(=O)c4ccc(-c5ccc(Cl)cc5Cl)o4)cc3)nn12	HIV RNase H inh 50.0

Assay outcomes deposited in PubChem by several laboratories.
